Inconclusive results are not listed. Values without a mark were called inactive. The source made the active and inactive calls. Calls follow the shape of the dose curve; as a rule, active = well fitted cell-killing curve with a large enough effect; inconclusive = small, poorly fitted or top-dose-only effect, or effect the other way; inactive = no such curve, though single readings can be large or run the other way.
Potency is read from the fitted curve at half-maximal effect.

The nature of this assay: Quantitative High-Throughput drug screen in 47 multiple myeloma cell lines against the NCATS MIPE library collection: JJN3_DSMZ cell viability assay (AID 1918966; also: nearly all actives have a fitted effect of over 50% in size). To be noted: JJN3 myeloma cells viability, CellTiter-Glo ATP, 48 h; series mostly up to 45.8 µM; viability, % of DMSO: at the top concentration. The text has this:
PI: Beverly A. Mock Ph.D.
Laboratory of Cancer Biology and Genetics,
Center for Cancer Research, National Cancer Institute,
National Institute of Health, Bethesda, Maryland
Drug resistance and disease progression are common in multiple myeloma (MM) patients, underscoring the need for new therapeutic combinations. […] We hypothesized that effective combinations would reduce MYC expression and enhance p16 activity. […] These preclinical data identify potentially useful drug combinations for evaluation in drug-resistant MM and reveal potential mechanisms of combined drug sensitivity.
Described herein is the primary MIPE qHTS used to cherrypick compounds. Validated compounds were then further tested for potential synergistic activiy.
[1] Peat TJ, Gaikwad SM, Dubois W, Gyabaah-Kessie N, Zhang S, Gorjifard S, Phyo Z, Andres M, Hughitt VK, Simpson RM, Miller MA, Girvin AT, Taylor A, Williams D, D'Antonio N, Zhang Y, Rajagopalan A, Flietner E, Wilson K, Zhang X, Shinn P, Klumpp-Thomas C, McKnight C, Itkin Z, Chen L, Kazandijian D, Zhang J, Michalowski AM, Simmons JK, Keats J, Thomas CJ, Mock BA. Drug combinations identified by high-throughput screening promote cell cycle transition and upregulate Smad pathways in myeloma. Cancer Lett. 2023 Aug 1;568:216284. doi: 10.1016/j.canlet.2023.216284. Epub 2023 Jun 24. PMID: 37356470; PMCID: PMC10408729.
SEQUENCE No. (e.g., 1, 2, 3, etc.); […] (e.g., Cells, Incubation, Reagent, etc.); VALUE and DESCRIPTION.
1; Cells; 5 uL; white, solid bottom 1536-well Greiner assay plate.
2; Compounds; 23 nL; Kalypsis pin tool (Wako USA) equipped with a 1536-well pin head to transfer to the assay plates.
3; Incubation; 48 hours; 37C incubation.
4; Reagent;5uL; CellTiter Glo (Promega).
5; Detector; 425V; Luminescence; Viewlux PerkinElmer.
NOTES (numbers refer to Sequence numbers above)
1. The cell-based screening methods employed in this study were like those previously published. Briefly, the corresponding myeloma cell lines were screened in 1,536-well plates with 500 cells, 5-uL per well for inhibition of cell viability (assessed by measuring ATP levels with CellTiterGlo).
2. NCATS MIPE 4.0 library of approved and investigational drugs were added using the Kalypsis pin tool. Wells treated with DMSO only for 100% viability and media only wells for 0% viability were used as controls.
3. The assay plates were covered and incubated for 48 hours in a 37C, 5% CO2 incubator with controlled humidity.
4. After 48 hours, CellTilter-GloTM luminescent substrate mix (Promega) reagent was added to the assay plate and plates we incubated for 5 min at room temperature.
5. Signal was measured as median relative luminescence units on a ViewLux (PerkinElmer) multiplate reader.
[1] Heske CM, Davis MI, Baumgart JT, Wilson K, Gormally MV, Chen L, Zhang X, Ceribelli M, Duveau DY, Guha R, Ferrer M, Arnaldez FI, Ji J, Tran HL, Zhang Y, Mendoza A, Helman LJ, Thomas CJ. Matrix Screen Identifies Synergistic Combination of PARP Inhibitors and Nicotinamide Phosphoribosyltransferase (NAMPT) Inhibitors in Ewing Sarcoma. Clin Cancer Res. 2017 Dec 1;23(23):7301-7311. doi: 10.1158/1078-0432.CCR-17-1121. Epub 2017 Sep 12. PMID: 28899971; PMCID: PMC6636827.
On the technique in general: ATP-based viability assays read luminescence as a measure of living cells.
For `O=c1cc(-c2ccc(O)cc2)oc2cc(O)cc(O)c12`, the Potency is 3.32 µM (active).

`CC(C)(Cc1ccc2ccccc2c1)NC[C@@H](O)COc1cccc(Cl)c1C#N`: the Potency is 5.9 µM (active).

On to `CC1(C)O[C@H]2C[C@@H]3[C@H]4CCC5=CC(=O)C=C[C@]5(C)[C@@]4(F)[C@@H](O)C[C@]3(C)[C@]2(C(=O)CO)O1`, for which the “viability, % of DMSO” value was 99.2%.

Take `CCc1ccc(OCc2ccccc2C(=O)Nc2ccc3nc(C)cc(N)c3c2)cc1`: the Potency was 6.62 µM (active).

Turning to `COc1ccc2c(Oc3ccc(NC(=O)c4c(C)n(CC(C)(C)O)n(-c5ccccc5)c4=O)cc3F)ccnc2c1`, the Potency was 8.33 µM (active).

As to `O=C(O)[C@H]1O[C@H](Oc2cc3oc(-c4ccccc4)cc(=O)c3c(O)c2O)[C@H](O)[C@@H](O)[C@H]1O`, the Potency was 13.2 µM (active).

With `COC(=O)N[C@H](C(=O)N1CCC[C@@H]1c1ncc(-c2ccc(-c3ccc(-c4cnc([C@@H]5CCCN5C(=O)[C@@H](NC(=O)OC)C(C)C)[nH]4)cc3)cc2)[nH]1)C(C)C`, the Potency is 23.5 µM (active).

Regarding `Oc1ccc(C2CCN(c3ccnc4ccccc34)CC2)cc1O`, the Potency is 16.6 µM (active).

As to `COc1cc2ncnc(Nc3ccc(F)c(Cl)c3)c2cc1OCCCN1CCOCC1`, the Potency was 42.9 µM (active).

As for `O=C(CCCCCCC(=O)Nc1ccccc1)NO`, the Potency is 3.32 µM (active).

With `CC(C)(C)Cn1c(N)nc2ccc(-c3[nH]c(C(C)(C)C)nc3-c3ccc(F)cc3)nc21`, the Potency is 20.9 µM (active).

With `Cc1ccc(F)c(NC(=O)Nc2ccc(-c3cccc4[nH]nc(N)c34)cc2)c1`, the Potency was 18.7 µM (active).

In the case of `CN(C)C1CCN(C(=O)c2ccc(NC(=O)Nc3nc(N4CCOCC4)nc(N4CCOCC4)n3)cc2)CC1`, the Potency was 0.0833 µM (active).

As for `CN(C)Cc1ccc(-c2nc3cccc4c3n2CCNC4=O)cc1`, the Potency was 18.7 µM (active).

In the case of `NC[C@@H]1O[C@@H](O[C@H]2[C@@H](O)[C@H](O[C@@H]3[C@@H](O)[C@@H](N)C[C@H](N)[C@H]3O[C@H]3O[C@H](CN)[C@@H](O)[C@@H](O)[C@H]3N)O[C@H]2CO)[C@H](N)[C@@H](O)[C@@H]1O`, the “viability, % of DMSO” value is 118%.

Turning to `Cc1[nH]c(C=C2C(=O)Nc3ccc(S(=O)(=O)Cc4c(Cl)cccc4Cl)cc32)c(C)c1C(=O)N1CCC[C@H]1CN1CCCC1`, the Potency was 23.5 µM (active).

Consider `COc1ccc2c3c1OC1C[C@@H](O)C=C[C@@]31CCN(C)C2` (stereo not given in full), for which the Potency is 4.18 µM (active).

Take `COc1cc2nc(-c3ccc(N4CCN(C)CC4)cc3)nc(NCCN3CCOCC3)c2cc1OC`: the Potency was 0.0148 µM (active).

`CC(C)=CC[C@@H](O)C1=CC(=O)c2c(O)ccc(O)c2C1=O`: the Potency was 0.372 µM (active).

As to `COc1ccc(-c2coc3cc(O)ccc3c2=O)cc1`, the “viability, % of DMSO” value was 115%.

Consider `Cc1c(O)cccc1C(=O)N[C@@H](CSc1ccccc1)[C@H](O)CN1C[C@H]2CCCC[C@@H]2C[C@@H]1C(=O)NC(C)(C)C`, for which the Potency was 18.7 µM (active).

Regarding `CC#CCn1c(N2CCC[C@@H](N)C2)nc2c1c(=O)n(Cc1nc(C)c3ccccc3n1)c(=O)n2C`, the Potency was 3.72 µM (active).

Consider `Cc1cc(OCCCc2c(C(=O)O)n(Cc3cccnc3)c3c(-c4c(COc5ccc(N6CCN([S+](C)(=O)[O-])CC6)cc5)nn(C)c4C)cccc23)cc(C)c1Cl`, for which the Potency is 26.4 µM (active).

For the compound `CCn1c(C(=O)N(C2CC2)C2CC2)cc2c3c(ncn3C)c(Nc3cc(C)n(C)n3)nc21`, the Potency is 20.9 µM (active).

Regarding `O=c1c(-c2ccc(O)cc2)coc2cc(O[C@@H]3O[C@H](CO)[C@H](O)[C@H](O)[C@H]3O)ccc12`, the “viability, % of DMSO” value was 130%.

With `CS(=O)c1ccc(-c2nc(-c3ccc(F)cc3)c(-c3ccncc3)[nH]2)cc1` (stereo not given), the Potency is 2.15 µM (active).

Turning to `O=C1C(Cl)=C(NCCN2CCOCC2)C(=O)c2ncccc21`, the Potency is 3.72 µM (active).

With `CC[C@@H]1C=C(C)C[C@H](C)C[C@H](OC)[C@H]2O[C@@](O)(C(=O)C(=O)N3CCCC[C@@H]3C(=O)O[C@H](C(C)=C[C@@H]3CC[C@H](Cl)[C@H](OC)C3)[C@H](C)[C@@H](O)CC1=O)[C@H](C)C[C@H]2OC`, the Potency was 20.9 µM (active).

Regarding `O=C(NC1CCOCC1)c1ccc(-c2cc(-c3cn[nH]c3-c3ccccn3)ccn2)cc1`, the “viability, % of DMSO” value is 139%.

For the compound `O=C(Nc1c(Cl)cncc1Cl)c1ccc(OC(F)F)c(OCC2CC2)c1`, the “viability, % of DMSO” value is 148%.

Consider `CC1(C)CCC(CN2CCN(c3ccc(C(=O)NS(=O)(=O)c4ccc(NCC5CCOCC5)c([N+](=O)[O-])c4)c(Oc4cnc5[nH]ccc5c4)c3)CC2)=C(c2ccc(Cl)cc2)C1`, for which the Potency is 20.9 µM (active).

As to `COc1cccc2c1CCCC2CCCN1CCN(C2CCCCC2)CC1` (stereo not given), the Potency was 20.9 µM (active).

Turning to `CC1CCC(C(=O)N(c2cc(C#CC(C)(C)C)sc2C(=O)O)C2CCC(O)CC2)CC1` (stereo not given), the Potency is 18.7 µM (active).

With `CCC(CC)[C@H](NC(C)=O)[C@@H]1[C@H](O)[C@@H](C(=O)O)C[C@@H]1N=C(N)N`, the “viability, % of DMSO” value was 125%.

Take `O=C(Nc1ccccc1-c1cn2c(CN3CCNCC3)csc2n1)c1cnc2ccccc2n1`: the Potency is 9.35 µM (active).

In the case of `c1cc(-c2sc(-c3ccncc3)c(-c3ccncc3)c2-c2ccncc2)ccn1`, the Potency was 16.6 µM (active).

Regarding `COc1ccc(-c2nc(N3CCOCC3)c3sc(CN(C)c4ncc(C(=O)NO)cn4)cc3n2)cn1`, the Potency is 0.0019 µM (active).

Turning to `CCS(=O)(=O)N1CC(CC#N)(n2cc(-c3ncnc4[nH]ccc34)cn2)C1`, the Potency is 11.8 µM (active).

On to `Clc1ccc(-c2nc3sccn3c2C=NOCc2ccc(Cl)c(Cl)c2)cc1`, for which the “viability, % of DMSO” value is 114%.

As for `O=c1ccn([C@@H]2O[C@H](CO)[C@H](O)[C@H]2O)c(=O)[nH]1`, the “viability, % of DMSO” value was 137%.

The values above are taken from PubChem BioAssay (NCATS).
